Source: PubChem BioAssay (NCI)
The panel holds about 79,000 compounds, 15% with a hit somewhere; the sample as a whole holds those more often. The source made the active and inactive calls. Rule as the data show it: active = growth inhibition above about 70%; inactive = the rest.

Columns and labels:
[1] = NCI Yeast Anticancer Drug Screen. Data for the rad52 strain (AID 147);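 also: 0% = growth of vehicle-treated control cultures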; details: S. cerevisiae rad52 mutant growth inhibition, stronger effect = higher value
In short: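 The repair-mutant yeast strain was incubated with compounds, then growth was read and inhibition derived relative to vehicle.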

[2] = NCI Yeast Anticancer Drug Screen. Data for the wt1 strain (AID 149);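 also: 0% = growth of vehicle-treated wt1 cultures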; details: S. cerevisiae wt1 strain (SPY 50644) growth inhibition, stronger effect = higher value
In short: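 Each compound is tested on wt1 yeast and the loss of growth versus vehicle gives the inhibition value.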

[3] = NCI Yeast Anticancer Drug Screen. Data for the rad50EPP+ strain (AID 151);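 also: 0% = growth of vehicle-treated control cultures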; details: S. cerevisiae rad50 mutant strain, stronger effect = higher value
In short: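 Vehicle-normalised growth inhibition; rad50EPP+ yeast strain, altered in DNA damage repair, compound-treated.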

[4] = NCI Yeast Anticancer Drug Screen. Data for the mgt1 strain (AID 153); details: S. cerevisiae mgt1 mutant growth inhibition, stronger effect = higher value
In short: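 Vehicle-normalized growth inhibition is determined in mgt1 yeast, a strain selected for a defined alteration in DNA repair or cell cycle control.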

[5] = NCI Yeast Anticancer Drug Screen. Data for the rad50 strain (AID 155);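 also: 0% = growth of vehicle-only cultures of the same strain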; details: S. cerevisiae rad50 strain growth inhibition, stronger effect = higher value
In short: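 Vehicle-treated cultures provide the reference for the growth inhibition reported for compound-exposed, repair-deficient yeast.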

[6] = NCI Yeast Anticancer Drug Screen. Data for the mec2-1 strain (AID 157); details: S. cerevisiae mec2-1 strain, stronger effect = higher value
In short: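 Mutant yeast (mec2-1) grown with compound; growth inhibition relative to vehicle control reported.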

[7] = NCI Yeast Anticancer Drug Screen. Data for the rad14 strain (AID 159);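 also: 0% = growth of vehicle-treated control cultures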; details: S. cerevisiae rad14 strain growth inhibition, stronger effect = higher value
In short: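 Inhibition of growth is reported for a repair-deficient yeast mutant following compound treatment, calculated relative to cultures that received vehicle.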

[8] = NCI Yeast Anticancer Drug Screen. Data for the sgs1 mgt1 strain (AID 161);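 also: 0% = growth of cultures given vehicle only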; details: S. cerevisiae sgs1 mgt1 strain, stronger effect = higher value
In short: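 Growth of a repair-deficient yeast mutant was monitored after compound treatment and expressed as inhibition relative to vehicle-treated cultures.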

[9] = NCI Yeast Anticancer Drug Screen. Data for the CLN2oe strain (AID 163);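 also: 0% = growth of vehicle-only control cultures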; details: S. cerevisiae CLN2oe strain, stronger effect = higher value
In short: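 Compounds are applied to yeast harbouring a defined cell-cycle control change; reduced growth compared with vehicle-treated controls gives the value.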

[10] = NCI Yeast Anticancer Drug Screen. Data for the cln2 rad14 strain (AID 165);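 also: 0% = growth equal to vehicle treated cultures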; details: S. cerevisiae cln2 rad14 strain, stronger effect = higher value
In short: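 Readout is yeast growth inhibition versus vehicle-treated controls, using a strain with cln2 and rad14 alterations exposed to compound.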

[11] = NCI Yeast Anticancer Drug Screen. Data for the bub3 strain (AID 167); details: S. cerevisiae bub3 mutant strain, stronger effect = higher value
In short: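 Mutant yeast screening strain plus compound; vehicle-treated cultures serve as the 0% inhibition reference.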

[12] = NCI Yeast Anticancer Drug Screen. Data for the wt2 strain (AID 169); details: S. cerevisiae wt2 strain growth inhibition, stronger effect = higher value
In short: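 Against vehicle-treated controls, the growth of yeast exposed to each compound was compared, and the inhibition was recorded.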

[13] = NCI Yeast Anticancer Drug Screen. Data for the mlh1 strain (AID 171);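 also: 0% = growth of vehicle-treated control cultures of the same strain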; details: S. cerevisiae mlh1 strain growth inhibition, stronger effect = higher value
In short: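 Measured: yeast growth. Reference: vehicle-treated controls. Organism: strain with a defined alteration affecting DNA damage repair or cell cycle control, treated with compound.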

[14] = NCI Yeast Anticancer Drug Screen. Data for the sgs1 strain (AID 173);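 also: 0% = growth of vehicle-only control cultures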; details: S. cerevisiae sgs1 mutant, stronger effect = higher value
In short: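 Each compound was added to cultures of the altered yeast strain. Growth was recorded, and inhibition was derived by comparison with vehicle controls.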

[15] = NCI Yeast Anticancer Drug Screen. Data for the mlh1 rad18 strain (AID 175); details: S. cerevisiae mlh1 rad18 strain growth inhibition, stronger effect = higher value
In short: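 Genetically defined yeast (DNA repair-deficient) exposed to compounds; growth inhibition determined relative to vehicle.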

[16] = NCI Yeast Anticancer Drug Screen. Data for the rad18 strain (AID 177); details: S. cerevisiae rad18 mutant growth inhibition, stronger effect = higher value
In short: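 Vehicle-treated cultures served as the baseline for scoring compound-induced growth inhibition in DNA-repair-mutant yeast.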

[17] = at 5.0 µM (retest, dose inferred, filed as 0.5)
[18] = at 50.0 µM (retest, dose inferred, filed as 5.0)

Measured: growth inhibition

CCCCCCCCCCNC(=O)OCC
active: [1]; at 100.0 µM 98% | [2]; at 100.0 µM 98% | [3]; at 100.0 µM 81% | [4]; at 100.0 µM 99% | [5]; at 50.0 µM 84.5% | [5]; at 100.0 µM 99% | [6]; at 50.0 µM 93.5% | [6]; at 100.0 µM 100% | [7]; at 100.0 µM 99% | [8]; at 50.0 µM 83.7% | [9]; at 100.0 µM 99% | [10]; at 50.0 µM 98.3% | [11]; at 50.0 µM 95.3% | [11]; at 100.0 µM 99% | [12]; at 100.0 µM 99% | [13]; at 100.0 µM 99% | [14]; at 100.0 µM 99% | [15]; at 50.0 µM 95% | [16]; at 100.0 µM 99%
inactive: [1]; at 1.2 µM 0% | [1]; at 3.7 µM 1% | [1]; at 11.0 µM 11% | [1]; at 33.0 µM 37% | [2]; at 1.2 µM -3% | [2]; at 3.7 µM -5% | [2]; at 11.0 µM -4% | [2]; at 33.0 µM 4% | [3]; at 1.2 µM 1% | [3]; at 3.7 µM 9% | [3]; at 11.0 µM 28% | [3]; at 33.0 µM 68% | [4]; at 1.2 µM -2% | [4]; at 3.7 µM -11% | [4]; at 11.0 µM 4% | [4]; at 33.0 µM 28% | [5]; at 1.2 µM 1% | [5]; at 3.7 µM 9% | [5]; [17] 1% | [5]; at 11.0 µM 24% | [5]; at 33.0 µM 40% | [5]; [18] 22% | [6]; at 1.2 µM -7% | [6]; at 3.7 µM -5% | [6]; [17] -7% | [6]; at 11.0 µM -6% | [6]; at 33.0 µM 7% | [6]; [18] 28% | [7]; at 1.2 µM -4% | [7]; at 3.7 µM -4% | [7]; at 11.0 µM -3% | [7]; at 33.0 µM 8% | [8]; [17] -2% | [8]; [18] 56% | [9]; at 1.2 µM 0% | [9]; at 3.7 µM 0% | [9]; at 11.0 µM 4% | [9]; at 33.0 µM 12% | [10]; [17] -55% | [10]; [18] 15% | [11]; at 1.2 µM 2% | [11]; at 3.7 µM -18% | [11]; [17] -21% | [11]; at 11.0 µM 9% | [11]; at 33.0 µM 8% | [11]; [18] 4% | [12]; at 1.2 µM -3% | [12]; at 3.7 µM -3% | [12]; at 11.0 µM 1% | [12]; at 33.0 µM 38% | [13]; at 1.2 µM -3% | [13]; at 3.7 µM 2% | [13]; at 11.0 µM 1% | [13]; at 33.0 µM 20% | [14]; at 1.2 µM -1% | [14]; at 3.7 µM -1% | [14]; at 11.0 µM 7% | [14]; at 33.0 µM 59% | [15]; [17] -15% | [15]; [18] 68% | [16]; at 1.2 µM 0% | [16]; at 3.7 µM 1% | [16]; at 11.0 µM 18% | [16]; at 33.0 µM 11%

O=C(N=Nc1cc(Cl)ccc1Cl)NNc1cc(Cl)ccc1Cl
inactive: [1]; at 1.2 µM -2% | [1]; at 3.7 µM -4% | [1]; at 11.0 µM -3% | [1]; at 33.0 µM -2% | [1]; at 100.0 µM 2% | [2]; at 1.2 µM -2% | [2]; at 3.7 µM 0% | [2]; at 11.0 µM -1% | [2]; at 33.0 µM 0% | [2]; at 100.0 µM 4% | [3]; at 1.2 µM -1% | [3]; at 3.7 µM -3% | [3]; at 11.0 µM -1% | [3]; at 33.0 µM -3% | [3]; at 100.0 µM 4% | [4]; at 1.2 µM -3% | [4]; at 3.7 µM -4% | [4]; at 11.0 µM 17% | [4]; at 33.0 µM -12% | [4]; at 100.0 µM 2% | [5]; at 1.2 µM -2% | [5]; at 3.7 µM -2% | [5]; [17] -2% | [5]; at 11.0 µM -23% | [5]; at 33.0 µM -1% | [5]; at 100.0 µM 3% | [6]; at 1.2 µM -1% | [6]; at 3.7 µM 0% | [6]; [17] 19% | [6]; at 11.0 µM 3% | [6]; at 33.0 µM -1% | [6]; at 100.0 µM 4% | [7]; at 1.2 µM -3% | [7]; at 3.7 µM -4% | [7]; at 11.0 µM -5% | [7]; at 33.0 µM 2% | [7]; at 100.0 µM 3% | [8]; [17] 3% | [8]; at 50.0 µM 66.5% | [9]; at 1.2 µM 0% | [9]; at 3.7 µM -7% | [9]; at 11.0 µM 0% | [9]; at 33.0 µM 0% | [9]; at 100.0 µM 9% | [10]; [17] 39% | [11]; at 1.2 µM -1% | [11]; at 3.7 µM 2% | [11]; [17] -30% | [11]; at 11.0 µM 3% | [11]; at 33.0 µM -7% | [11]; at 50.0 µM 60.1% | [11]; at 100.0 µM -6% | [12]; at 1.2 µM -1% | [12]; at 3.7 µM -3% | [12]; at 11.0 µM -2% | [12]; at 33.0 µM -1% | [12]; at 100.0 µM 2% | [13]; at 1.2 µM -1% | [13]; at 3.7 µM -5% | [13]; at 11.0 µM -3% | [13]; at 33.0 µM -1% | [13]; at 100.0 µM 1% | [14]; at 1.2 µM -2% | [14]; at 3.7 µM -1% | [14]; at 11.0 µM -1% | [14]; at 33.0 µM -1% | [14]; at 100.0 µM 1% | [15]; [17] 5% | [15]; at 50.0 µM 68.9% | [16]; at 1.2 µM -4% | [16]; at 3.7 µM -3% | [16]; at 11.0 µM -6% | [16]; at 33.0 µM -21% | [16]; at 100.0 µM 3%
active: [5]; [18] 76% | [5]; at 50.0 µM 74.4% | [6]; [18] 79% | [6]; at 50.0 µM 78.1% | [8]; [18] 73% | [10]; [18] 82% | [10]; at 50.0 µM 71.8% | [11]; [18] 81% | [15]; [18] 86%
